# About 3,300 (8.5%) of roughly 39,000 compounds were called active. What follows is part of a selection rich in actives, with near analogues and random picks from the rest.
# Test system: HepG2
# Test: cytotoxicity call (relative viability < 0.9)
# Conditions: 10 µM
row,SMILES,cytotoxicity call
1,C[C@H](CO)N1C[C@H](C)[C@H](CN(C)Cc2ccc(-c3ccccc3)cc2)Oc2ccc(NC(=O)C3CCCCC3)cc2CC1=O,inactive
2,COc1ccnc(N)c1,inactive
3,C[C@H]1CCCCO[C@@H](CN(C)S(=O)(=O)c2ccc(F)cc2)[C@@H](C)CN([C@@H](C)CO)C(=O)c2cc(NC(=O)CCC(F)(F)F)ccc2O1,inactive
4,C[C@H](CO)N1C[C@H](C)[C@H](CN(C)S(=O)(=O)c2cn(C)cn2)Oc2c(NC(=O)Nc3ccc(F)cc3)cccc2C1=O,inactive
5,Cc1ccc(S(=O)(=O)N(C)C[C@H]2OCCCC[C@@H](C)Oc3ccc(NC(=O)Nc4ccc5c(c4)OCO5)cc3C(=O)N([C@H](C)CO)C[C@@H]2C)cc1,inactive
6,C[C@@H]1CCCCO[C@H](CN(C)CC2CCCCC2)[C@H](C)CN([C@@H](C)CO)C(=O)c2cc(NC(=O)Nc3ccc4c(c3)OCO4)ccc2O1,active
7,COc1ccc(S(=O)(=O)N(C)C[C@@H]2OCCCC[C@H](C)Oc3ccc(NC(=O)Nc4ccc(C(F)(F)F)cc4)cc3C(=O)N([C@@H](C)CO)C[C@@H]2C)cc1,active
8,C[C@@H]1CN([C@H](C)CO)C(=O)c2cc(NS(=O)(=O)c3ccc(F)cc3)ccc2O[C@@H](C)CCCCO[C@@H]1CN(C)S(=O)(=O)c1ccc(Cl)cc1,inactive
9,C[C@@H]1CCCCO[C@H](CN(C)Cc2ccc(C(F)(F)F)cc2)[C@H](C)CN([C@H](C)CO)C(=O)c2cc(NC(=O)Nc3ccc4c(c3)OCO4)ccc2O1,active
10,CCOC(=O)c1cc2c(c(-c3cccc(Br)c3)n1)[C@@H](CCO[Si](C)(C)C(C)(C)C)N([S@](=O)C(C)(C)C)C2,inactive
11,C[C@H]1CCCCO[C@H](CN(C)S(=O)(=O)c2ccc(F)cc2)[C@@H](C)CN([C@@H](C)CO)C(=O)c2cc(NC(=O)c3ccccc3)ccc2O1,active
12,C[C@H](CO)N1C[C@H](C)[C@@H](CN(C)C(=O)Nc2ccc(F)cc2)OCCCC[C@H](C)Oc2ccc(NC(=O)C3CCCCC3)cc2C1=O,inactive
13,C[C@H]1CN([C@@H](C)CO)C(=O)c2cc(C#Cc3ccccc3F)cnc2O[C@H]1CN(C)C(=O)C1CCOCC1,inactive
14,COCC(=O)Nc1ccc2c(c1)C(=O)N(C)C[C@H](OC)[C@@H](C)CN(C(=O)Cc1ccccn1)[C@@H](C)CO2,inactive
15,C[C@H]1CCCCO[C@H](CN(C)C(=O)Nc2ccc(C(F)(F)F)cc2)[C@@H](C)CN([C@@H](C)CO)C(=O)c2cc(NC(=O)Nc3cccc4ccccc34)ccc2O1,inactive
16,CN1CCN([C@H](CNC(=O)C(=O)NCCN2CCOCC2)c2ccc(N(C)C)cc2)CC1,inactive
17,C[C@@H]1CN([C@H](C)CO)C(=O)Cc2cc(NC(=O)Cn3cnnn3)ccc2O[C@@H]1CN(C)C(=O)Nc1ccc(F)cc1,inactive
18,COc1cccc(C#Cc2cnc3c(c2)C(=O)N([C@@H](C)CO)C[C@@H](C)[C@H](CN(C)C(=O)C2CCC2)O3)c1,inactive
19,C[C@@H]1CN([C@H](C)CO)C(=O)c2cc(NC(=O)Cc3ccccc3)ccc2O[C@@H]1CN(C)Cc1ccc(C(=O)Nc2ccccc2N)cc1,inactive
20,S=C1NCN(C2CCCC2)CN1,inactive
21,C[C@H](CO)N1C[C@H](C)[C@@H](CN(C)Cc2ccc(Oc3ccccc3)cc2)Oc2c(NS(=O)(=O)c3ccc(F)cc3)cccc2C1=O,inactive
22,C[C@@H]1CN([C@H](C)CO)C(=O)c2cc(NS(=O)(=O)c3ccc(F)cc3)ccc2O[C@@H](C)CCCCO[C@H]1CN(C)C(=O)Nc1ccccc1,active

row,SMILES,cytotoxicity call
1,Cc1ccc(F)cc1NC(=O)CN,inactive
2,C[C@@H]1CCCCO[C@@H](CN(C)C(=O)CCCN(C)C)[C@H](C)CN([C@H](C)CO)C(=O)c2cc(NC(=O)Nc3cccc4ccccc34)ccc2O1,inactive
3,O=C(O)CCc1n[nH]c(=S)[nH]c1=O,inactive
4,COc1ccc([C@H]([C@H](Cc2ccccc2)OC(C)=O)N(C[C@H](/C=C/c2ccccc2)CC(=O)N(C)C)[C@@H](Cc2ccccc2)C(OC)OC)cc1,active
5,COc1ccccc1C#Cc1cnc2c(c1)C(=O)N([C@@H](C)CO)C[C@@H](C)[C@H](CN(C)C(=O)CC1CC1)O2,inactive
6,C[C@@H]1CN([C@@H](C)CO)S(=O)(=O)c2ccc(-c3cncnc3)cc2O[C@@H]1CN(C)C(=O)NC1CCCC1,inactive
7,C[C@H]1CN([C@@H](C)CO)C(=O)c2cc(NS(=O)(=O)c3ccc(F)cc3)ccc2O[C@H]1CN(C)Cc1ccc(Oc2ccccc2)cc1,inactive
8,Cc1cc(=O)oc2cc(O[C@H]3O[C@@H](CO)[C@@H](O)[C@@H](O)[C@@H]3O)ccc12,inactive
9,COc1ccccc1CNC(=O)C[C@@H]1C[C@@H]2c3cc(NC(=O)NC4CCCC4)ccc3O[C@@H]2[C@@H](CO)O1,inactive
10,COc1cccc(S(=O)(=O)N2C[C@H](O)COC[C@H]3O[C@@H](CC(=O)N4CCOCC4)CC[C@@H]32)c1,inactive
11,C[C@@H]1CN([C@@H](C)CO)C(=O)c2cc(NS(C)(=O)=O)ccc2O[C@H]1CN(C)C(=O)Nc1ccc2c(c1)OCO2,inactive
12,C[C@H](CO)N1C[C@H](C)[C@@H](CN(C)Cc2ccc(C(F)(F)F)cc2)Oc2ccc(NS(=O)(=O)c3ccc(Cl)cc3)cc2C1=O,active
13,C[C@H](CO)N1C[C@H](C)[C@@H](CN(C)S(=O)(=O)c2cn(C)cn2)Oc2ccc(NC(=O)C3CC3)cc2CC1=O,inactive
14,CC(NCCc1ccc(O)cc1)C(O)c1ccc(O)cc1.Cl (stereo not given),inactive
15,C[C@@H]1CCCCO[C@@H](CN(C)C(=O)Nc2cccc3ccccc23)[C@@H](C)CN([C@H](C)CO)C(=O)c2cc(NC(=O)Nc3ccccc3)ccc2O1,inactive
16,C[C@@H]1CCCCO[C@@H](CN(C)Cc2ccc(C(F)(F)F)cc2)[C@@H](C)CN([C@@H](C)CO)C(=O)c2cc(NC(=O)C3CCCCC3)ccc2O1,inactive
17,C[C@@H]1CCCCO[C@@H](CN(C)Cc2ccc(C(=O)Nc3ccccc3N)cc2)[C@@H](C)CN([C@H](C)CO)C(=O)c2cc(NS(=O)(=O)c3cccs3)ccc2O1,active
18,Cc1ccc(S(=O)(=O)Nc2ccc3c(c2)C(=O)N([C@@H](C)CO)C[C@@H](C)[C@@H](CN(C)S(=O)(=O)c2ccc(F)cc2)O3)cc1,inactive
19,COc1ccccc1NC(=O)N(C)C[C@@H]1Oc2ncc(C#CC(C)C)cc2C(=O)N([C@H](C)CO)C[C@H]1C,inactive
20,C[C@H](CO)N1C[C@H](C)[C@H](CN(C)S(=O)(=O)c2ccc(-c3ccccc3)cc2)OCc2cn(nn2)CCCC1=O,inactive
21,C[C@@H]1CCCCO[C@@H](CN(C)C(=O)Cc2ccccc2)[C@@H](C)CN([C@@H](C)CO)C(=O)c2cc(NC(=O)NC3CCCCC3)ccc2O1,inactive
22,Cc1ccc(S[C@]2(C(=O)NC3CC3)CC(=O)N(C3CCCCC3)[C@@H]2c2ccc(CO)cc2I)cc1,inactive

row,SMILES,cytotoxicity call
1,C[C@@H]1CN([C@@H](C)CO)C(=O)Cc2cc(NS(=O)(=O)c3ccccc3)ccc2O[C@@H]1CN(C)Cc1ccc(Oc2ccccc2)cc1,active
2,C[C@H]1CN([C@@H](C)CO)C(=O)c2cc(NS(=O)(=O)c3cccs3)ccc2O[C@@H]1CN(C)C(=O)Nc1cccc2ccccc12,inactive
3,Cc1ccc(S(=O)(=O)Nc2ccc3c(c2)C(=O)N([C@@H](C)CO)C[C@H](C)[C@H](CN(C)Cc2ccc(Oc4ccccc4)cc2)O3)cc1,inactive
4,c1ccc(-n2ncc3c2ncn2nnnc32)cc1,inactive
5,C[C@@H]1CN([C@@H](C)CO)C(=O)c2cccc(NC(=O)c3nc4ccccc4s3)c2O[C@H]1CN(C)Cc1ccc(C(=O)Nc2ccccc2N)cc1,inactive
6,Cc1noc(C)c1S(=O)(=O)Nc1ccc2c(c1)C(=O)N([C@@H](C)CO)C[C@@H](C)[C@@H](CN(C)C(=O)Nc1cccc3ccccc13)OCCCC[C@H](C)O2,inactive
7,Cc1cc(C(=O)Nc2cccc3c2O[C@H](CN(C)C(=O)NC(C)C)[C@@H](C)CN([C@@H](C)CO)C3=O)n(C)n1,inactive
8,Cc1ccc(S(=O)(=O)Nc2cccc3c2O[C@@H](CN(C)S(=O)(=O)c2ccccc2)[C@H](C)CN([C@@H](C)CO)C3=O)cc1,inactive
9,C[C@@H]1CCCCO[C@@H](CN(C)CC2CCCCC2)[C@H](C)CN([C@H](C)CO)C(=O)c2cc(NC(=O)NC3CCCCC3)ccc2O1,inactive
10,C[C@@H]1CN([C@H](C)CO)C(=O)c2cc(NC(=O)Nc3ccc4c(c3)OCO4)ccc2O[C@@H]1CN(C)Cc1ccc(C(F)(F)F)cc1,active
11,Cc1noc(C)c1NC(=O)Nc1ccc2c(c1)C(=O)N([C@H](C)CO)C[C@H](C)[C@@H](CN(C)S(=O)(=O)c1ccc(Cl)cc1)OCCCC[C@H](C)O2,inactive
12,COc1ccc(S(=O)(=O)N(C)C[C@H]2OCCCC[C@@H](C)Oc3ccc(NC(=O)Nc4ccc5c(c4)OCO5)cc3C(=O)N([C@H](C)CO)C[C@@H]2C)cc1,inactive
13,C[C@@H]1CCCCO[C@@H](CN(C)S(=O)(=O)c2ccc(F)cc2)[C@@H](C)CN([C@@H](C)CO)C(=O)c2cc(NC(=O)Nc3cccc4ccccc34)ccc2O1,inactive
14,COc1ccc([C@@H]([C@H](Cc2ccccc2)OC(C)=O)N2C[C@@H](CC(=O)N(C)C)[C@H]3[C@@H]([C@@H]2Cc2ccccc2)N(C)O[C@@H]3c2ccccc2)cc1,active
15,C[C@@H]1CCCCO[C@H](CN(C)C)[C@H](C)CN([C@H](C)CO)C(=O)c2cc(NC(=O)Nc3ccc(C(F)(F)F)cc3)ccc2O1,active
16,C[C@H](CO)N1C[C@H](C)[C@@H](CN(C)Cc2ccccc2)Oc2ccc(NC(=O)Nc3cccc4ccccc34)cc2CC1=O,active
17,CC(C)NC(=O)N(C)C[C@@H]1Oc2c(NC(=O)Nc3ccc4c(c3)OCO4)cccc2C(=O)N([C@H](C)CO)C[C@@H]1C,inactive
18,CC(=O)[C@@H](OC(=O)CS(C)(=O)=O)C(=O)NCc1ccccc1,inactive
19,CN1C(=O)c2cc(NC(=O)Cc3cccs3)ccc2OC[C@@H]2O[C@@H](CC(=O)NCCc3ccncc3)CC[C@@H]21,inactive
20,OC[C@H]1O[C@@H](O[C@H]2[C@H](O)[C@@H](O)[C@@H](O)O[C@@H]2CO)[C@H](O)[C@@H](O)[C@@H]1O,inactive
21,Cc1ccc(S(=O)(=O)Nc2ccc3c(c2)C(=O)N([C@H](C)CO)C[C@@H](C)[C@H](CN(C)C(=O)Nc2ccccc2)OCCCC[C@@H](C)O3)cc1,inactive

# Source: the antibiotic and cytotoxicity screens of Wong et al. (2023)
